Active and inactive are the calls of the source. The calls were made as follows: active = hit-call score of the fitted dose curve at least 0.9, where 1 is the maximum; inactive = score below 0.9.

A short description of test [1]: ATG_GLI_CIS: Attagene CIS-FACTORIAL HepG2 Assay for human Zinc Finger Protein GLI1 (AID 2282945). Conditions: HepG2, Attagene cis-factorial reporter mRNA, GLI element; actives raise or lower the signal. The gist of the method:
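Transiently transfected HepG2 cells report endogenous transcription factor activity via cis-element-driven reporter units. After 24 h compound exposure, reporter mRNA was measured by RT-PCR with capillary electrophoresis; bidirectional fitting against DMSO baseline.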

Test [2] addresses Bile acid receptor (Homo sapiens) (UniProt Q96RI1). Put plainly: ATG_IR1_CIS: Attagene CIS-FACTORIAL HepG2 Assay for human Nuclear Receptor Subfamily 1 Group H Member 4 (NR1H4), IR1 submotif (AID 2282946). Conditions: IR1 reporter transcription, actives raise or lower the signal. The essentials: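 Fluorescence of capillary-separated, HpaI-digested RT-PCR reporter products gave IR1-element mRNA induction in HepG2 cells 24 h after dosing. Endogenous transcription factors drove the cis-regulated reporters; activity was fitted bidirectionally against DMSO.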

The nature of test [3]: ATG_GRE_CIS: Attagene CIS-FACTORIAL HepG2 Assay for human Glucocorticoid Response Elements (GRE) (AID 2282947). Conditions: HepG2 GRE cis-reporter, Attagene multiplex mRNA; actives raise or lower the signal. The gist of the method: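 Read-out: fluorescent reporter-transcript fragments separated by capillary electrophoresis after RT-PCR. Transiently transfected HepG2 cells carrying cis-element-driven reporter units were dosed for 24 h; gain or loss of signal fitted against DMSO control.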

A short description of test [4]: ATG_ISRE_CIS: Attagene CIS-FACTORIAL HepG2 Assay for human Interferon Regulatory Factor 1 (IRF1) binding to an Interferon-Stimulated Response Element (ISRE) (AID 2282948). Conditions: HepG2 ISRE cis-reporter (Attagene), mRNA transcription readout; actives raise or lower the signal. The essentials: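 Multiplexed mRNA reporter readout in human liver HepG2 cells: cis-element-driven reporters transfected, compound added for 24 h, transcripts amplified, fluorescently labelled and sized by capillary electrophoresis; curve fitting bidirectional against DMSO.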

A short description of test [5]: ATG_M_32_CIS: Attagene CIS-FACTORIAL HepG2 Assay for M32 Transcription Factor (Internal Marker) (AID 2282949).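 Also: background control marker of the multiplexed CIS panel rather than a real target.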 Conditions: HepG2 Attagene cis-factorial M32 reporter, mRNA; actives raise or lower the signal. The essentials: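 Using DMSO as baseline, bidirectional curve fits were applied to reporter mRNA signals. These came from transiently transfected HepG2 cells exposed for 24 h, with RNA analysed by RT-PCR, FAM primer extension, HpaI digestion and CE.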

Test [6] in a line: ATG_M_06_CIS: Attagene CIS-FACTORIAL HepG2 Assay for M06 Transcription Factor (Internal Marker) (AID 2282950). Conditions: HepG2 Attagene CIS-FACTORIAL M06 internal marker reporter; actives raise or lower the signal. The essentials:
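Terse: HepG2, transient MRTU transfection (FuGene 6), 24 h dosing; total RNA, oligo(dT) RT, PCR, FAM label, HpaI cut, capillary electrophoresis; bidirectional fit vs DMSO baseline; background-control endpoint.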

Test [7] has as its target Hypoxia-inducible factor 1-alpha (Homo sapiens) (UniProt Q16665). Put plainly: ATG_HIF1a_CIS: Attagene CIS-FACTORIAL HepG2 Assay for human Hypoxia Inducible Factor 1 (HIF1A) (AID 2282951). Conditions: HepG2 Attagene cis-factorial HIF1a reporter transcription; actives raise or lower the signal. The gist of the method: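 After 24 h chemical exposure of reporter-transfected HepG2 cells, reporter cDNA was PCR-amplified, labelled by 6-FAM primer extension (2 min 95 C, 20 s 68 C, 10 min 72 C), HpaI-cut (2 h, 37 C) and analysed by CE.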

In test [8] the target is Hepatocyte nuclear factor 6 (Homo sapiens) (UniProt Q9UBC0). Put plainly: ATG_HNF6_CIS: Attagene CIS-FACTORIAL HepG2 Assay for human Hepatocyte Nuclear Factor 6 (HNF6) (AID 2282952). Conditions: HepG2 Attagene cis-factorial HNF6 reporter transcription; actives raise or lower the signal. The essentials:
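Endogenous transcription factor activity in human HepG2 liver cells was captured through cis-regulated reporter constructs. After 24 h treatment, reporter mRNA was measured by RT-PCR with capillary electrophoresis, and activity was fitted in both directions relative to DMSO.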

Test [9] deals with Heat shock factor protein 1 (Homo sapiens) (UniProt Q00613). Nature of the test: ATG_HSE_CIS: Attagene CIS-FACTORIAL HepG2 Assay for human Heat Shock Transcription Factor 1 (HSE) (AID 2282953). Conditions: HepG2 HSE cis-reporter, Attagene RNA transcription; actives raise or lower the signal. The essentials: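 Read-out: fluorescence of reporter-specific RT-PCR fragments separated by capillary electrophoresis. HepG2 carrying transfected cis-element reporter units; 24 h dosing; activity fitted in both directions relative to DMSO baseline.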
Sequence of Heat shock factor protein 1 (Homo sapiens) (Q00613 whole entry, looked up, the tested form may be a part): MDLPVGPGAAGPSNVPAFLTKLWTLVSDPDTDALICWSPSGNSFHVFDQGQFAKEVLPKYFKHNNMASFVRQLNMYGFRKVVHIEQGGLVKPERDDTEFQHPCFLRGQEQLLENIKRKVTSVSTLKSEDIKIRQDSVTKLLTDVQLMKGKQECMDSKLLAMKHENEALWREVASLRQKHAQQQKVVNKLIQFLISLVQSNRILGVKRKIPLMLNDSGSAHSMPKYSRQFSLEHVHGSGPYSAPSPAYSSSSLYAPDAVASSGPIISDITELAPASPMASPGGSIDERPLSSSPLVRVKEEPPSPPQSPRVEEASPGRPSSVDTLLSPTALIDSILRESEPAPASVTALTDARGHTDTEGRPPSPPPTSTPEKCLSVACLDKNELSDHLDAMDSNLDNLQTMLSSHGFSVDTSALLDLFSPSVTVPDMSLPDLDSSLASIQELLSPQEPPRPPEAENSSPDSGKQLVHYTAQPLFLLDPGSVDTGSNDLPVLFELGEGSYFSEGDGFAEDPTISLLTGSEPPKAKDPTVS

A short description of test [10]: ATG_MRE_CIS: Attagene CIS-FACTORIAL HepG2 Assay for human Metal Responsive Element (MRE) (AID 2282954). Conditions: HepG2 MRE cis-reporter transcription, Attagene multiplex; actives raise or lower the signal. The essentials:
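RT-PCR/capillary electrophoresis readout of reporter mRNA, 24 h post-dosing, in HepG2 cells transfected with multiplexed cis-regulated reporter constructs. Gain or loss of signal fitted bidirectionally against DMSO baseline.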

The nature of test [11]: ATG_PBREM_CIS: Attagene CIS-FACTORIAL HepG2 Assay for human Phenobarbital-responsive Enhancer Module (PBREM) (AID 2282955). Conditions: HepG2 PBREM cis-reporter, Attagene multiplexed transcription; actives raise or lower the signal. The gist of the method:
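Measures endogenous factor action on a phenobarbital-responsive enhancer module. HepG2 transiently carrying cis reporters, 24 h treatment, mRNA read-out by RT-PCR plus capillary electrophoresis.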

In test [12] the target is Paired box protein Pax-6 (Homo sapiens) (UniProt P26367). Put plainly: ATG_Pax6_CIS: Attagene CIS-FACTORIAL HepG2 Assay for human Paired Box 6 (PAX6) (AID 2282956). Conditions: HepG2 CIS-FACTORIAL PAX6 reporter transcription, RNA readout; actives raise or lower the signal. The essentials: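 Fluorescent RT-PCR products separated by capillary electrophoresis report PAX6-linked promoter mRNA in HepG2 cells 24 h post-dose. Curves fitted bidirectionally, DMSO as negative control.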
Sequence of Paired box protein Pax-6 (Homo sapiens) (P26367 whole entry, looked up): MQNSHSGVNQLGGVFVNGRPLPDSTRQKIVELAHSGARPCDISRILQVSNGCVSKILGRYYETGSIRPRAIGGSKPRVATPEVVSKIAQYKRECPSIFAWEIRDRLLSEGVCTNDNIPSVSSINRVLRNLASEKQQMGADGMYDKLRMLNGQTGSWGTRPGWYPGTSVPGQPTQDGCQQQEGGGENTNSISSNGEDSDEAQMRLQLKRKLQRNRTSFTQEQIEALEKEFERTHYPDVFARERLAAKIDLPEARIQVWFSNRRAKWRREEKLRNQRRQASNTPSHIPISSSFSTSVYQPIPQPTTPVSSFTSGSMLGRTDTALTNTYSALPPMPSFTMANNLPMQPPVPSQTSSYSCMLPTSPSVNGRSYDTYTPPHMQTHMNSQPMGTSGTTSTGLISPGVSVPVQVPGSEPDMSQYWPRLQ

Test [13] is described as follows: ATG_PXRE_CIS: Attagene CIS-FACTORIAL HepG2 Assay for human Pregnane X Receptor Element (PXRE) (AID 2282957). Conditions: HepG2 Attagene CIS-FACTORIAL PXRE reporter, mRNA; actives raise or lower the signal. The gist of the method:
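Endogenous transcription factor activity in HepG2 was gauged through induction of reporter mRNA driven by a cis-regulating promoter element, sampled 24 h post-treatment. Activity was fitted in both directions against DMSO negative control.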

The nature of test [14]: ATG_PPRE_CIS: Attagene CIS-FACTORIAL HepG2 Assay for human Peroxisome Proliferator-activated Response Element (PPRE) (AID 2282958). Conditions: HepG2 PPRE cis-element reporter, Attagene transcription factor profiling; actives raise or lower the signal. The gist of the method:
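PPRE activity in HepG2: transient cis-reporter transfection, 24 h compound incubation, reporter mRNA by RT-PCR and CE fluorescence; gain/loss fitted against DMSO.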

Test [15] in a line: ATG_RORE_CIS: Attagene CIS-FACTORIAL HepG2 Assay for human RAR-related Orphan Receptor Element (RORE) (AID 2282959). Conditions: HepG2 Attagene cis-factorial RORE reporter, mRNA; actives raise or lower the signal. The essentials:
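A 24-hour exposure of transfected HepG2 hepatoma cells precedes RNA isolation and reporter RT-PCR. Labeled products are digested with HpaI and resolved by capillary electrophoresis, with gain or loss of signal scored relative to DMSO.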

The nature of test [16]: ATG_Sox_CIS: Attagene CIS-FACTORIAL HepG2 Assay for human SRY-box transcription factor (SOX) (AID 2282960). Conditions: HepG2 Attagene cis-factorial SOX reporter, mRNA; actives raise or lower the signal. The gist of the method:
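HepG2, cis reporter units, 24 h exposure. Reporter mRNA: RT-PCR → FAM labelling → HpaI → CE fluorescence. Bidirectional fit vs DMSO.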

In test [17] the target is Transcription factor Sp1 (Homo sapiens) (UniProt P08047). Nature of the test: ATG_Sp1_CIS: Attagene CIS-FACTORIAL HepG2 Assay for human Specificity Protein 1 (Sp1) (AID 2282961). Conditions: HepG2 Sp1 cis-reporter transcription, actives raise or lower the signal. The gist of the method: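 Liver-derived HepG2 cells, cis-element reporter library, 24 h treatment; RNA isolated, cDNA amplified with reporter-specific primers, FAM-labeled fragments sized on capillary analyzer. DMSO baseline, bidirectional curve fit.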
Sequence of Transcription factor Sp1 (Homo sapiens) (P08047 whole entry, looked up, the tested form may be a part): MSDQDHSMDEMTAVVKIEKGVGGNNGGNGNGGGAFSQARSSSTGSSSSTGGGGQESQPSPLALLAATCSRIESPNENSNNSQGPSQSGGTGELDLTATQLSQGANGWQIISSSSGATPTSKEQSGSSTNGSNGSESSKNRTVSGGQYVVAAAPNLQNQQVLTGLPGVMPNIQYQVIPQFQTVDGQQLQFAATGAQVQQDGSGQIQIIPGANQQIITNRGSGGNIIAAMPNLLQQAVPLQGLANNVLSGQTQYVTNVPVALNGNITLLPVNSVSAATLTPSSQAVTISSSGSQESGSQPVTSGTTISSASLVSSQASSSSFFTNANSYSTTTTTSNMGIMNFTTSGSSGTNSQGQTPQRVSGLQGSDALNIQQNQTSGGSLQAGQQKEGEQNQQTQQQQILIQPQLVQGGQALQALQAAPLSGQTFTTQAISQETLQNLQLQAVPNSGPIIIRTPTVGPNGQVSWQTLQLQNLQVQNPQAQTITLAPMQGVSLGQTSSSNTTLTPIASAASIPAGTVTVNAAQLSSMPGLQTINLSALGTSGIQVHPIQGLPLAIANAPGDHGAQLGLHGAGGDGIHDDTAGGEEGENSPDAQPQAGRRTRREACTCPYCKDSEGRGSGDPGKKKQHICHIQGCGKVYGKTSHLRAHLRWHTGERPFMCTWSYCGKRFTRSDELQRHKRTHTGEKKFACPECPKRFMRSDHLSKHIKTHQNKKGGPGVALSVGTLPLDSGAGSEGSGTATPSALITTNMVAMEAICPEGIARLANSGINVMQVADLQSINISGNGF

The nature of test [18]: ATG_SREBP_CIS: Attagene CIS-FACTORIAL HepG2 Assay for human Sterol Regulatory Element Binding (SREBP) (AID 2282962). Conditions: HepG2 Attagene cis-factorial SREBP reporter, mRNA; actives raise or lower the signal. The essentials:
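Endogenous factor activity is measured in HepG2 through multiplexed reporter units under cis-element control. Following a 24 h incubation, reporter transcripts are reverse-transcribed, PCR-amplified and sized by capillary electrophoresis; activity is fitted in both directions relative to DMSO.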

Test [19] deals with Signal transducer and activator of transcription 3 (Homo sapiens) (UniProt P40763). Nature of the test: ATG_STAT3_CIS: Attagene CIS-FACTORIAL HepG2 Assay for human Signal Transducer and Activator of Transcription 3 (STAT3) (AID 2282963). Conditions: HepG2, Attagene cis-factorial STAT3 reporter transcription; actives raise or lower the signal. The gist of the method:
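Readout: fluorescent reporter mRNA fragments resolved by capillary electrophoresis. Setup: HepG2 transfected with MRTUs reporting endogenous transcription-factor activity, dosed 24 h. Gain or loss of signal fitted bidirectionally against DMSO control.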

Test [20] can be described thus: ATG_TA_CIS: Attagene CIS-FACTORIAL HepG2 Assay for human TA Basal Promoter (AID 2282964). Conditions: HepG2 Attagene CIS-factorial TA basal promoter reporter; actives raise or lower the signal. The gist of the method: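 Transfected HepG2, 24 h compound exposure; RNA → RT-PCR → FAM primer extension → HpaI cut → CE fluorescence. Gain/loss-of-signal fitted against DMSO negative control. Background-control readout.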

Sequence of Hepatocyte nuclear factor 6 (Homo sapiens) (Q9UBC0 whole entry, looked up): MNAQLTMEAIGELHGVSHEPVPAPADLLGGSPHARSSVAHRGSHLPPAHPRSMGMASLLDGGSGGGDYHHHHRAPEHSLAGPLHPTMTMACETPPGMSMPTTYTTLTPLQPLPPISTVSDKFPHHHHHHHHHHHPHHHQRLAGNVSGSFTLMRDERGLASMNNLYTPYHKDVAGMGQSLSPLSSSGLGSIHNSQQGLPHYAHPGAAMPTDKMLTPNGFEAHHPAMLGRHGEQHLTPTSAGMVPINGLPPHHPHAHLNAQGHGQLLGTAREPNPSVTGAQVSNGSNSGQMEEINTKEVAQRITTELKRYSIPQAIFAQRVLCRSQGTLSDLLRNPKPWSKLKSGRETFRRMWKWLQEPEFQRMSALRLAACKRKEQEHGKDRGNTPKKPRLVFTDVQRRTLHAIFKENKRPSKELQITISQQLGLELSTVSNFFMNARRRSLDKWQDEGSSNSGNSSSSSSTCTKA
Sequence of Hypoxia-inducible factor 1-alpha (Homo sapiens) (Q16665 whole entry, looked up): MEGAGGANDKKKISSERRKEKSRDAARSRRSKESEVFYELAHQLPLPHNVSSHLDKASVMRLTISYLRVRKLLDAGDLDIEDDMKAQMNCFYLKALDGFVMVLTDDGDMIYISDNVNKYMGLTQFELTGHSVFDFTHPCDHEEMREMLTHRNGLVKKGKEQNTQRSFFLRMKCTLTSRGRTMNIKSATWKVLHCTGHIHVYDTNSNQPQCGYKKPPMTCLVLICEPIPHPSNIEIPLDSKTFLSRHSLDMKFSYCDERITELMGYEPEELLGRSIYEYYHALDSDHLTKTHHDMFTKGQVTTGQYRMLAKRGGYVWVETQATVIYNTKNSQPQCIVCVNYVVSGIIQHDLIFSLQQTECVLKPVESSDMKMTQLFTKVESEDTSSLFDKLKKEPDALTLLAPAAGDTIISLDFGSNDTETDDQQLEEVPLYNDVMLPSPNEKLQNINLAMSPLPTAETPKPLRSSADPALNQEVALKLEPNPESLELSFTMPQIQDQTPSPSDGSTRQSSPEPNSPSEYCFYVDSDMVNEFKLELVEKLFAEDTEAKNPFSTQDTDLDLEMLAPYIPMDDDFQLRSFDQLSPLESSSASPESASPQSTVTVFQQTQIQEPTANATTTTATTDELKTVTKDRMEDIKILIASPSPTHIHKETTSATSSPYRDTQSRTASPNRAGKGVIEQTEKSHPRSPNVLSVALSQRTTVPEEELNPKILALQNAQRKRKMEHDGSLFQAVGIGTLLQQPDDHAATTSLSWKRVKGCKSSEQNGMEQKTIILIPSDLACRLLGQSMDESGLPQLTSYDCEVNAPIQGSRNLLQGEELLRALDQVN
Sequence of Bile acid receptor (Homo sapiens) (Q96RI1 whole entry, looked up): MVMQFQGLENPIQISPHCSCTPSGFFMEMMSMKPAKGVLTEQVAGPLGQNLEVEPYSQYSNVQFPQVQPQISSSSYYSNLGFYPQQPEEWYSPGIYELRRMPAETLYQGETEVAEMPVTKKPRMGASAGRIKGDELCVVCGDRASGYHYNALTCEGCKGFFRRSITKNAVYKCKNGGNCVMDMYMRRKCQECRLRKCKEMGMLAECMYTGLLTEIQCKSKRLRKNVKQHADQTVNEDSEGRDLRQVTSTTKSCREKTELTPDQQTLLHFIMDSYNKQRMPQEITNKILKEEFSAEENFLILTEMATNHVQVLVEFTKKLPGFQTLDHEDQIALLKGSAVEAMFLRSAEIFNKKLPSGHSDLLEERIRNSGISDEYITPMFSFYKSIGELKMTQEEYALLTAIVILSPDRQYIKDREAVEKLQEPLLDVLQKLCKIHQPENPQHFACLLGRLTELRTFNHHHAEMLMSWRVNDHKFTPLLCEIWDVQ
Sequence of Signal transducer and activator of transcription 3 (Homo sapiens) (P40763 whole entry, looked up, the tested form may be a part): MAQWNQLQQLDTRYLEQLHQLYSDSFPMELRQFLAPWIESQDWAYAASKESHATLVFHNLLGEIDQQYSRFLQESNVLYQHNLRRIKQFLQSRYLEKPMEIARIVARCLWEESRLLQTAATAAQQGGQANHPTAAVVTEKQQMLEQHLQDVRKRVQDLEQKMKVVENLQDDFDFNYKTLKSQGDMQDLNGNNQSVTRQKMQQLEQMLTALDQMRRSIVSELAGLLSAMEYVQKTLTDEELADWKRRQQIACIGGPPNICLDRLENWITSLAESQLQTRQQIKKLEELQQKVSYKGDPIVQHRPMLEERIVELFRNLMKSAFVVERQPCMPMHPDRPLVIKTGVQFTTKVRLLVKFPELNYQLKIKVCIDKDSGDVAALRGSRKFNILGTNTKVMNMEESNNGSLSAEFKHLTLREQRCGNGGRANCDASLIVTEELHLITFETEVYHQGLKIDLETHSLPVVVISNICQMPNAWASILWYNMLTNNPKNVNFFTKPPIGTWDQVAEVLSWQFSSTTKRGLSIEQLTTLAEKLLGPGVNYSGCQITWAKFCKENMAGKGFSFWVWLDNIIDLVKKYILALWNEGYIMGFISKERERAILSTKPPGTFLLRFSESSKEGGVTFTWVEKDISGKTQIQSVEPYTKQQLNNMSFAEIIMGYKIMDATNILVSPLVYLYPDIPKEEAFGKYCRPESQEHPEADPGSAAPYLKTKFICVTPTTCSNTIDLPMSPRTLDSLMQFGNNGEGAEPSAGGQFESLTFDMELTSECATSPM

Regarding `CCN(CC)c1ccc2c(C)cc(=O)oc2c1`, the molecule was called inactive in [1], in test [2], in test [3], in [4], in test [5] and in [6]. Moreover, the call in [7], in test [8], in test [9], in test [11], in test [15] and in [16] was inactive. For the same molecule, the molecule was classed as inactive in [17], in test [18], in [19] and in [20]. For the same molecule, the AC50 in test [10] was 71.9 µM (active); in test [12] it was 65.9 µM (active); in test [13] it was 2.92 µM (active); in [14] it was 50.2 µM (active).

`C=C(C)C(=O)OCC(F)(F)C(F)(F)C(F)(F)C(F)(F)C(F)(F)C(F)(F)C(F)(F)F`: the molecule was called inactive in [1], in test [2], in [3], in test [4], in [5] and in test [6]. Moreover, the result in [7], in test [8], in test [9], in [10], in [11] and in test [12] was inactive. Moreover, the result in [13], in [14], in [15], in [16], in test [17] and in test [18] was inactive. Also, the molecule was called inactive in test [19] and in test [20].

In the case of `C=CC(=O)OCC(F)(F)C(F)(F)C(F)(F)C(F)(F)COC(=O)C=C`, the AC50 in test [1] is 81.1 µM (active); in [4], 61.4 µM (active); in test [7], 33.8 µM (active); in test [8], 60.3 µM (active); in test [9], 79 µM (active); in test [10] it was 56.7 µM (active). For the same molecule, the AC50 was 62.1 µM (active) in test [12]; 40.3 µM (active) in test [15]; 56.2 µM (active) in [16]; 44.7 µM (active) in [17]; 72.4 µM (active) in test [18]. Also, the molecule was called inactive in test [2], in test [3], in test [5], in test [6], in test [11] and in test [13]. Besides, the call in test [14], in test [19] and in test [20] was inactive.

What is called AC50 is the concentration giving half of the maximal activity seen.

The values are drawn from PubChem BioAssay (EPA / NIEHS).
